# Test results reported in the supplement of paper PMC6555819.
# System: PPARg homodimer (NR concentration 180 nM)
# Test: PBM binding z-score (relative to random genomic background probes); higher = stronger binding; sequences stand for … in GC…GCGATTGACAGCGTAGAATGAAGG
# Method in brief: (§1)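 Binding z-scores were set against random background probes. The data came from custom Agilent 4×180K protein-binding microarrays carrying double-stranded probes with 34-nt variable regions, incubated 1 h with ligand-free nuclear receptor dimers. Partner-specific antibodies detected binding, and scanned fluorescence was regression-normalized.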
row,Sequence,PBM binding z-score
1,ATCTCTAGGTAAGACTCAGTTCACTGAAGAACGC,0.997
2,TCATATAGATAATACAGGTGAAAGTCGGCATCTA,0.855
3,AATAAAGGGTCACTAGGCCAGAGTAGGTACGAAT,2.96
4,TCGATTAGGTTACCAATGGGGCATTCAGCTTTCT,0.366
5,ACTAGTTGGTCAGCTGACGTCACACACAATTCGG,0.152
6,AATACAGGGTCATCGTAGTCCAGAGTACGCACAG,2.87
7,CGAACGAGGGCATGAGATGATAGCAAATGCCGAT,0.685
8,ATACCAAGGAGATCGTGAGGTCGTTGATACTAAC,0.128
9,GCTAGCAGGCCATTTCGGTCACTCAATGACGGGC,-0.364
10,ACTATTAGGTGAGACGAGGGCAACCGATAGGTTG,1.46
11,TCCTATAGGTAAATGCTAGGTGAAAGTCCGATCT,-0.495
12,ATCTCTAGATAAGACTCAGTTCAGTGAAGAACGC,-0.287
13,TTAGCAAGGTGAGCTGAGGTCGTTGATCCAACTC,-0.0688
14,CGCCCAAGGTCATAGGAGGTCAGTGAAGACAGAT,3.59
15,GCATATAGGTAGTACAAGGTGAAAGTCCGATTGT,-0.146
16,CAAACTAGGTCAAACGTCAAAGTCGAGCCAACCA,2.05
17,GCGACTGGGGCATCAGCAGGTTACCGTAACTTAA,0.0663
18,GCTGCTAGGTCAGGTTGGTCAGCTTACGGGTACG,0.591
19,CGTCCAAGGTCAGAGAGGTCAGTGAATGCCGAGT,5.38
20,TAGCCTAGGTCAGGCGGGCCAGTATAGTGTCGGC,-0.227

row,Sequence,PBM binding z-score
1,TCTAGTTGGTCACCGAGGTCACACACGACGGGTA,3.73
2,GCTGCTAGGTCAACTGTTGGTCAGCTAAAGCTCG,1.68
3,ACAGACAGGTGATGAAGGCAACTCAGGCTATCAT,-0.119
4,CGAACTAGGTCATCCTGGACAGTGAATACATTGA,1.83
5,TTACCAAGGTGAAGGTTGTTGATCCCTCTGTAGA,0.542
6,GATACAGGGCCAAGGCCAGAGTACGCGTATTGAT,-0.373
7,TTACCAAGGTGCAAGGTCGTTGATGCACGCCTTG,0.87
8,CCTAGTTGATCAAGGTCACACACGCTATAGGTAC,3.39
9,CATACTGGGCCACGAAAGGTCATTGATTCAGTGA,2.89
10,CCTAGTGGGTCAAGGTCACACACGCTATAGGTAC,4.57
11,GGAACGAGGGCATTCGTGTTGATAGCATGGCGAT,0.242
12,TCTAGTTGGTCCCGGAGGTCACACACGACGGGTA,2.76
13,CCTAGCAGCCCAGGGTCACTCAAGCATTTCGCTT,1.2
14,CCTACTGGGTCAAGGTCATTGATCAGTCAAAGCA,2.56
15,CAAACTAGGTTACCGGAAGGTCAAAGTCCGCATG,4.03
16,TCATGTAGATCAGCAGGTTAAGAAAGCTGGCCAA,0.238
17,AGAACGAGGGCAATGAGTTGATAGCGCGGGTGGC,-0.335
18,CCTTATGGGTCACTGACAGGTTATAGCATTTGGA,2.16
19,GCGACTGGGGCAAAGCAGGTCACCATAAGGTTGG,1.51
20,CGTCCAAGGTGAAAGGTCAGTGAAGAGATGACGG,3.24

# System: PXR:RXRa (NR concentration 270 nM, RXRa partner concentration 90 nM)
# Test: as above
# Method in brief: as §1
row,Sequence,PBM binding z-score
1,ATCTCTAGGTAAGACTCAGTTCACTGAAGAACGC,1.71
2,TCATATAGATAATACAGGTGAAAGTCGGCATCTA,0.717
3,AATAAAGGGTCACTAGGCCAGAGTAGGTACGAAT,3.13
4,TCGATTAGGTTACCAATGGGGCATTCAGCTTTCT,0.467
5,ACTAGTTGGTCAGCTGACGTCACACACAATTCGG,0.163
6,AATACAGGGTCATCGTAGTCCAGAGTACGCACAG,5.53
7,CGAACGAGGGCATGAGATGATAGCAAATGCCGAT,0.00253
8,ATACCAAGGAGATCGTGAGGTCGTTGATACTAAC,1.65
9,GCTAGCAGGCCATTTCGGTCACTCAATGACGGGC,-0.577
10,ACTATTAGGTGAGACGAGGGCAACCGATAGGTTG,2.81
11,TCCTATAGGTAAATGCTAGGTGAAAGTCCGATCT,0.0422
12,ATCTCTAGATAAGACTCAGTTCAGTGAAGAACGC,0.428
13,TTAGCAAGGTGAGCTGAGGTCGTTGATCCAACTC,4.92
14,CGCCCAAGGTCATAGGAGGTCAGTGAAGACAGAT,6.51
15,GCATATAGGTAGTACAAGGTGAAAGTCCGATTGT,0.403
16,CAAACTAGGTCAAACGTCAAAGTCGAGCCAACCA,2.38
17,GCGACTGGGGCATCAGCAGGTTACCGTAACTTAA,-0.0573
18,GCTGCTAGGTCAGGTTGGTCAGCTTACGGGTACG,0.193
19,CGTCCAAGGTCAGAGAGGTCAGTGAATGCCGAGT,6.23
20,TAGCCTAGGTCAGGCGGGCCAGTATAGTGTCGGC,0.158

row,Sequence,PBM binding z-score
1,TCTAGTTGGTCACCGAGGTCACACACGACGGGTA,5.31
2,GCTGCTAGGTCAACTGTTGGTCAGCTAAAGCTCG,1.48
3,ACAGACAGGTGATGAAGGCAACTCAGGCTATCAT,-0.469
4,CGAACTAGGTCATCCTGGACAGTGAATACATTGA,1.3
5,TTACCAAGGTGAAGGTTGTTGATCCCTCTGTAGA,0.665
6,GATACAGGGCCAAGGCCAGAGTACGCGTATTGAT,-0.55
7,TTACCAAGGTGCAAGGTCGTTGATGCACGCCTTG,1.16
8,CCTAGTTGATCAAGGTCACACACGCTATAGGTAC,4.28
9,CATACTGGGCCACGAAAGGTCATTGATTCAGTGA,5.4
10,CCTAGTGGGTCAAGGTCACACACGCTATAGGTAC,4.75
11,GGAACGAGGGCATTCGTGTTGATAGCATGGCGAT,0.774
12,TCTAGTTGGTCCCGGAGGTCACACACGACGGGTA,4.18
13,CCTAGCAGCCCAGGGTCACTCAAGCATTTCGCTT,2.56
14,CCTACTGGGTCAAGGTCATTGATCAGTCAAAGCA,5.07
15,CAAACTAGGTTACCGGAAGGTCAAAGTCCGCATG,4.47
16,TCATGTAGATCAGCAGGTTAAGAAAGCTGGCCAA,0.193
17,AGAACGAGGGCAATGAGTTGATAGCGCGGGTGGC,1.62
18,CCTTATGGGTCACTGACAGGTTATAGCATTTGGA,2.86
19,GCGACTGGGGCAAAGCAGGTCACCATAAGGTTGG,3.05
20,CGTCCAAGGTGAAAGGTCAGTGAAGAGATGACGG,4.74
